Out of some 48,000 compounds screened, about 13,000 (27%) showed an effect of 50% or more. The list shows a part of the results.
test system: Wolbachia pipientis; assay: Anti-Wolbachia Cell-Based Screen; type: functional; set-up: scale not given: in the data most compounds retested in dose-response had high values; details: 5 µM

Row | SMILES | Percent Effect
1 | COC(=O)c1ccc(Cn2nc(C)cc2C)c(OC)c1 | -3.306%
2 | Cn1nc(C#N)c2c1CN(C(=O)c1ccnnc1)CCC2 | -0.2276%
3 | Cc1cc(C)c2c(N3CCN(CCN4CCOCC4)CC3)ncnc2n1 | 8.578%
4 | O=C(NCC1CCC2(CC1)OCCO2)c1cccc(-n2cccn2)c1 | 116.2%
5 | CN(C)CCCC(=O)NC1CC(C)(C)Cc2nc(C(C)(C)C)ncc21 (stereo not given) | 112.6%
6 | Cc1ccccc1Cc1nc(CSc2nnc(N)n2C2CC2)no1 | 8.42%
7 | COc1ccc2c(=O)n(CC3CCCN(C)C3)ccc2c1OC (stereo not given) | -1.973%
8 | CC1c2ncc(CNC(=O)C3CC3)n2CCN1Cc1ccsc1.O=C(O)C(F)(F)F (stereo not given) | 96.09%
9 | Cn1cnnc1CC1CCN(Cc2nn(C)c3cccc(Cl)c23)CC1 | -2.14%
10 | CC(C)N1CCCC2(CCN(Cc3nncn3C(C)C)C2)C1=O (stereo not given) | 92.74%
11 | O=C(Nc1cncc(Br)c1O)c1ccon1 | -9.076%
12 | OCC1CCCCN1CCCNCc1cc(O)c2cc(F)ccc2n1 (stereo not given) | 13.42%
13 | CC(C)Cc1cc(C(=O)NCCn2nc3ccccn3c2=O)[nH]n1 | -3.6%
14 | O=C1CC(NS(=O)(=O)c2cccc(F)c2)CN1 (stereo not given) | 126.5%
15 | O=S1(=O)CCC(n2cc(CNc3ccccc3Br)cn2)C1 (stereo not given) | 3.444%
16 | Cc1ccc(NC2CCN(C(=O)CCNc3ncccn3)CC2)nn1 | 111.7%
17 | CCN(CC)c1ccc(NC(=O)N2CCc3sccc3C2)cn1 | -4.731%
18 | Cc1cn2nc(N3CCCC3C(=O)N3CCN(C)CC3)sc2n1 (stereo not given) | -72.4%
19 | CCNC(=O)[C@@H]1CCCN1C1(C(=O)NC)CCCCC1.Cl | 1.197%
20 | CCC(=O)Nc1cccc(OCC(=O)N(C)Cc2nccn2CC)c1 | -14.09%
21 | CCN1CC2(CC1=O)CN(C(C)=O)CCN(C(=O)c1ccco1)C2 (stereo not given) | 6.232%
22 | COc1ncnc(N)c1CNCCOc1ccccc1Cl | -0.9521%

Row | SMILES | Percent Effect
23 | CC(C)CCN1CCN(C(=O)c2cccnc2-n2cncn2)CC1 | 7.327%
24 | CNC(=O)N1CCc2cc(C(=O)NCC3CC3)c(NC(C)C)nc2CC1 | 0.2326%
25 | O=C(c1ccno1)N1CCO[C@]2(CCC[C@@H]2COCc2ccncc2)C1 | -0.3534%
26 | COCCC(=O)N1CC2(CCN(Cc3ccccc3Cl)CC2)C1.O=C(O)C(F)(F)F | 7.796%
27 | CC(NCC1CCN(CCO)CC1)c1ccc(F)c(Cl)c1 (stereo not given) | 2.095%
28 | Cc1nc(-c2cc(C(=O)O)co2)cs1 | 4.91%
29 | COc1ccc(OC)c(C2CCN(CC(C)(C)N3CCOCC3)C2)c1 (stereo not given) | -1.124%
30 | Cc1nc2n(n1)CC(Nc1ncnc3c1CCC3)CC2 (stereo not given) | 2.355%
31 | CNc1cc(CNC(=O)c2ccnc(OC)c2)nc(-c2ccncc2)n1 | 103.5%
32 | CSCc1ccc(N(C)CC2CCCN(C(C)C)C2)nc1 (stereo not given) | -13.33%
33 | COc1cc2[nH]c(=O)c(CN3CCC[C@H]3CO)cc2c(OC)c1OC | 3.209%
34 | CN(C)S(=O)(=O)N1C[C@H]2CCC[C@@]2(COc2cccnc2)C1.O=C(O)C(F)(F)F | 5.762%
35 | Cc1nc(CN(C)Cc2nc(-c3sccc3C)oc2C)no1 | -9.354%
36 | COC(=O)c1cccn1C1CCN(C(=O)c2cc(F)ccc2C)CC1 | 95.76%
37 | COc1ccc(NC(=O)CSc2ccc3nncn3n2)c(OC)c1 | 116.1%
38 | CCc1nc(CCNC(=O)Nc2cc(C(N)=O)sc2C)cs1 | 34.11%
39 | CC(C)CC(C)N(C)Cc1nnc(-c2ccco2)o1 (stereo not given) | 9.065%
40 | Cc1cc(C(=O)N2CCCCC2C)ccc1NC(=O)N1CCOCC1 (stereo not given) | 99.93%
41 | COCCC(=O)NCCCOC1CCCc2ccccc21 (stereo not given) | 3.193%
42 | COc1ncccc1CN1C[C@@H]2C[C@@H](C(=O)NCC3CC3)N(C)[C@@H]2C1 | 96.26%
43 | Cc1c[nH]c(C2CCCN(Cc3cccc(C(=O)O)c3)C2)n1 (stereo not given) | 79.24%
44 | Cc1ccccc1CN(CCN(C)C)C(=O)c1ccc2nccn2c1 | -23.59%

Row | SMILES | Percent Effect
45 | Cc1cn(CC(=O)NC2CCC(C(=O)O)CC2)c2ccccc12 (stereo not given) | -7.822%
46 | NC(=O)NCC1CCCCN1Cc1nc(-c2ccco2)no1 (stereo not given) | 116.5%
47 | Cc1cnc(Cn2cc(-c3cccc(C(C)N(C)C)c3)nn2)cn1 (stereo not given) | -24.3%
48 | CN1CC[C@H]2[C@H](C[C@@H](CN3CCCC3)N2c2nccs2)C1.O=C(O)C(F)(F)F.O=C(O)C(F)(F)F.O=C(O)C(F)(F)F | 105.1%
49 | CC(=O)N1CC[C@H]2OCC[C@@H](C(=O)Nc3cccnc3C)[C@@H]2C1 | 106.3%
50 | COc1cccc(N2CCN(Cc3ccc4ccn(C)c4c3)CC2=O)c1 | 113.3%
51 | NC(=O)N1CCCC(C(=O)N2CCN(c3nsc4ccccc34)CC2)C1 (stereo not given) | 111.8%
52 | CCN1CCC(c2nnc(CN3CCCC3)n2C2CC2)CC1 | -1.245%
53 | CC(C)CCn1cc(C(C(=O)O)N2CCSCC2)cn1 (stereo not given) | 100.1%
54 | COCCNC(=O)N1CCN(C(C)C(=O)NC(C)C)CC1 (stereo not given) | 2.251%
55 | O=C(NCCNc1ccccn1)NCC1CCS(=O)(=O)C1 (stereo not given) | 7.118%
56 | CCOC(=O)C1(Cc2ccc(Cl)cc2)CCN(Cc2ncc[nH]2)CC1 | -10.72%
57 | CSc1nccc(N2CCC(=O)N(CC3CC3)C(C(C)C)C2)n1 (stereo not given) | 8.272%
58 | CCn1cnnc1CNC(=O)NCC(C)(CC)N1CCOCC1 (stereo not given) | -7.317%
59 | Cc1ccc(C)c(OC2CCN(C(=O)c3ccc(C)[nH]c3=O)CC2)c1 | -1.4%
60 | CC1CCN(C(=O)C(C)N2CCc3[nH]nc(C(F)(F)F)c3C2)CC1 (stereo not given) | -0.1757%
61 | Cc1ccc(CN2CC[C@H](c3nnc(COc4ccc(F)cc4)o3)C2)o1 | -1.742%
62 | CC(=O)N1CCOC2(CCN(C(=O)C3CC3)CC2)C1 | 104.2%
63 | COC(=O)c1ccc(OCC(=O)N(C)Cc2ccsc2)c(OC)c1 | 0.9882%
64 | CN(C)CCN(Cc1ccccn1)C(=O)Nc1cccc(F)c1 | 19.37%
65 | Cc1nnc(NCC2(c3ccccc3)CCOCC2)c(C#N)c1C | -16.92%

Reference: ChEMBL document CHEMBL3988442, “University of Dundee, Small-Polar-MMV Screening Library” (2021)
